Source: the supplement of paper PMC7411054
Counter-ions that a name gives are not always drawn.

Assays:
Details in all cases: treatment time: 24 h
WPMY1-GM130-SQSTM1 [1] = assay: lowest phenotypically active concentration; higher = less potent
In short: (§1)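 Fifteen reporter lines derived from A549, HepG2 and WPMY1 cells by gene editing, carrying BFP for segmentation plus GFP and RFP/FusionRed markers, were exposed to 0.3, 1, 3 or 9 µM for 24 h in four wells each and imaged live. Live-cell features from each well were normalised to solvent control wells. A well set counted as deviating when ≥3 of 4 wells lay beyond the 95th percentile of control Euclidean distances, and as reproducible when the median replicate Pearson correlation exceeded the 95th percentile of non-replicates. Phenotypic activity was assigned only when both criteria were met.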

WPMY1-TP53BP1-CLTA [2] = assay: as above
In short: as §1

A549-ACTB-RAB5A = assay: phenotypically active (imaging signature differs from DMSO and reproducible) at any of 0.3-9 uM (binary (1 = active, 0 = inactive)); higher = active
In short: as §1

A549-CANX-COX4 = assay: as above
In short: as §1

A549-GM130-SQSTM1 = assay: as above
In short: as §1

A549-TP53BP1-CLTA = assay: as above
In short: as §1

A549-TUBA1B-RELA = assay: as above
In short: as §1

HepG2-ACTB-RAB5A [3] = assay: as above
In short: as §1

HepG2-CANX-COX4 [4] = assay: as above
In short: as §1

HepG2-GM130-SQSTM1 [5] = assay: as above
In short: as §1

HepG2-TP53BP1-CLTA = assay: as above
In short: as §1

HepG2-TUBA1B-RELA = assay: as above
In short: as §1

WPMY1-ACTB-RAB5A = assay: as above
In short: as §1

WPMY1-CANX-COX4 = assay: as above
In short: as §1

WPMY1-GM130-SQSTM1 [6] = assay: as above
In short: as §1

WPMY1-TP53BP1-CLTA [7] = assay: as above
In short: as §1

WPMY1-TUBA1B-RELA = assay: as above
In short: as §1

HepG2-ACTB-RAB5A [8] = assay: lowest phenotypically active concentration; higher = less potent
In short: as §1

HepG2-CANX-COX4 [9] = assay: as above
In short: as §1

HepG2-GM130-SQSTM1 [10] = assay: as above
In short: as §1

Compound | lowest phenotypically active concentration (WPMY1-GM130-SQSTM1 [1]) | lowest phenotypically active concentration (WPMY1-TP53BP1-CLTA [2]) | phenotypically active (A549-ACTB-RAB5A) | phenotypically active (A549-CANX-COX4) | phenotypically active (A549-GM130-SQSTM1) | phenotypically active (A549-TP53BP1-CLTA) | phenotypically active (A549-TUBA1B-RELA) | phenotypically active (HepG2-ACTB-RAB5A [3]) | phenotypically active (HepG2-CANX-COX4 [4]) | phenotypically active (HepG2-GM130-SQSTM1 [5]) | phenotypically active (HepG2-TP53BP1-CLTA) | phenotypically active (HepG2-TUBA1B-RELA) | phenotypically active (WPMY1-ACTB-RAB5A) | phenotypically active (WPMY1-CANX-COX4) | phenotypically active (WPMY1-GM130-SQSTM1 [6]) | phenotypically active (WPMY1-TP53BP1-CLTA [7]) | phenotypically active (WPMY1-TUBA1B-RELA) | lowest phenotypically active concentration (HepG2-ACTB-RAB5A [8]) | lowest phenotypically active concentration (HepG2-CANX-COX4 [9]) | lowest phenotypically active concentration (HepG2-GM130-SQSTM1 [10])
N[C@@H]1C[C@H]1c1cc(F)cc(F)c1OCc1ccccc1 | 9 µM | 9 µM | 0 (inactive) | 0 (inactive) | 0 (inactive) | 0 (inactive) | 0 (inactive) | 0 (inactive) | 0 (inactive) | 0 (inactive) | 0 (inactive) | 0 (inactive) | 1 (active) | 0 (inactive) | 1 (active) | 1 (active) | 0 (inactive) | – | – | –
CN1[C@@H]2CC[C@H]1C[C@@H](OC(=O)C(CO)c1ccccc1)C2 (stereo partly drawn) [Atropine sulfate monohydrate] | – | – | 0 (inactive) | 0 (inactive) | 0 (inactive) | – | 0 (inactive) | 0 (inactive) | 0 (inactive) | 0 (inactive) | – | 0 (inactive) | 0 (inactive) | 0 (inactive) | 0 (inactive) | – | 0 (inactive) | – | – | –
Cc1sc2c(c1C)C(c1ccc(Cl)cc1)=N[C@H](CC(=O)OC(C)(C)C)c1nnc(C)n1-2 | 9 µM | – | 0 (inactive) | 0 (inactive) | 0 (inactive) | 0 (inactive) | 0 (inactive) | 1 (active) | 1 (active) | 1 (active) | 0 (inactive) | 0 (inactive) | 0 (inactive) | 0 (inactive) | 1 (active) | 0 (inactive) | 1 (active) | 9 µM | 9 µM | 9 µM
O=P1(N(CCCl)CCCl)NCCCO1 (stereo not drawn) [cyclophosphamide] | – | – | – | 0 (inactive) | – | 0 (inactive) | – | 0 (inactive) | 0 (inactive) | 0 (inactive) | 0 (inactive) | 0 (inactive) | 0 (inactive) | 0 (inactive) | 0 (inactive) | 0 (inactive) | 0 (inactive) | – | – | –
O=C1NC(=S)N(c2cccc(Br)c2)C(=O)/C1=C/c1ccco1 | 3 µM | 9 µM | 0 (inactive) | 0 (inactive) | 0 (inactive) | 0 (inactive) | 1 (active) | 0 (inactive) | 1 (active) | 1 (active) | 0 (inactive) | 1 (active) | 1 (active) | 1 (active) | 1 (active) | 1 (active) | 1 (active) | – | 9 µM | 9 µM
O=C1CCCN1CC#CCN1CCCC1 [Oxotremorine sesquifumarate] | – | – | – | 0 (inactive) | – | 0 (inactive) | – | 0 (inactive) | 0 (inactive) | 0 (inactive) | 0 (inactive) | 0 (inactive) | 0 (inactive) | 0 (inactive) | 0 (inactive) | 0 (inactive) | 0 (inactive) | – | – | –
Cc1c(C(=O)c2cccc3ccccc23)c2cccc3c2n1[C@H](CN1CCOCC1)CO3 [WIN 55,212-2 mesylate] | 9 µM | 9 µM | 0 (inactive) | 0 (inactive) | 1 (active) | 0 (inactive) | 0 (inactive) | 0 (inactive) | 0 (inactive) | 1 (active) | 0 (inactive) | 0 (inactive) | 1 (active) | 1 (active) | 1 (active) | 1 (active) | 0 (inactive) | – | – | 9 µM
CN1C(=O)CN=C(c2ccccc2)c2cc(Cl)ccc21 [diazepam] | – | – | 0 (inactive) | 0 (inactive) | 0 (inactive) | 0 (inactive) | 0 (inactive) | 1 (active) | 0 (inactive) | 0 (inactive) | 0 (inactive) | 0 (inactive) | 0 (inactive) | 0 (inactive) | 0 (inactive) | 0 (inactive) | 0 (inactive) | 9 µM | – | –
c1ccc([C@@H]2C[C@H]2NC2CCNCC2)cc1 [GSK LSD 1 dihydrochloride] | 9 µM | – | 0 (inactive) | 0 (inactive) | 0 (inactive) | 0 (inactive) | 0 (inactive) | 0 (inactive) | 0 (inactive) | 0 (inactive) | 0 (inactive) | 0 (inactive) | 0 (inactive) | 0 (inactive) | 1 (active) | 0 (inactive) | 0 (inactive) | – | – | –
C=C(C)[C@H]1Cc2c(ccc3c2O[C@@H]2COc4cc(OC)c(OC)cc4[C@@H]2C3=O)O1 [Rotenone] | 1 µM | ≤ 0.3 µM | – | 1 (active) | – | 1 (active) | – | 1 (active) | 1 (active) | 1 (active) | 1 (active) | 1 (active) | 1 (active) | 1 (active) | 1 (active) | 1 (active) | 1 (active) | ≤ 0.3 µM | ≤ 0.3 µM | ≤ 0.3 µM
